Test results: PubChem BioAssay
A number with no mark means an inactive call.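 The calls were made as follows: active = compounds killing one labelled cell type while sparing the other, by normalised counts and ratio limits, not self-fluorescent; inactive = the rest.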

test: EMT-state selective cytotoxicity in co-culture – imaging, PC-3E GFP, TEM4-18 mCherry, primary screen (AID 1345086); conditions: PC-3E GFP / TEM4-18 mCherry co-culture, imaging cell counts; at 1 µM; actives lie on both sides; counts scaled to control wells, 1 = unselective;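 also: normalised mesenchymal count divided by normalised epithelial count so high means epithelial killing; cells exposed to compound for 72 h before imaging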

For `CC(=O)OCC(=O)[C@@]1(O)[C@H](C)CC2C3CCC4=CC(=O)C=C[C@]4(C)[C@@]3(F)[C@@H](O)C[C@@]21C` (some centres undefined), which red/green cell ratio (normalised) is on record?
The red/green cell ratio (normalised) was 1.26.

For `Nc1ccn(C2O[C@H](CO)[C@@H](O)[C@H]2O)c(=O)n1` (some centres undefined), which red/green cell ratio (normalised) is on record?
The red/green cell ratio (normalised) was 1.13.

For `O=C(/C=C/c1ccc(O)c(O)c1)OC(Cc1ccc(O)c(O)c1)C(=O)O` (centres undefined), which red/green cell ratio (normalised) is on record?
Its red/green cell ratio (normalised) is 1.03.

With `C=C(C)[C@H]1CC=C(C(=O)O)CC1` as the molecule, how does the red/green cell ratio (normalised) read?
Its red/green cell ratio (normalised) is 0.84.

For `NC(COCc1ccccc1)C(=O)O` (centres undefined), which red/green cell ratio (normalised) is on record?
The red/green cell ratio (normalised) was 0.87.

For `C/C=C(/C)C(=O)O[C@@H]1[C@H](OC(C)=O)[C@@]2(CO)C(CC1(C)C)C1=CCC3[C@@]4(C)CC[C@H](O[C@@H]5O[C@H](C(=O)O)[C@@H](O[C@@H]6O[C@H](CO)[C@@H](O)[C@H](O)[C@H]6O)[C@H](O)[C@H]5O[C@@H]5O[C@H](CO)[C@@H](O)[C@H](O)[C@H]5O)[C@](C)(CO)C4CC[C@@]3(C)[C@]1(C)C[C@H]2O` (some centres undefined), which red/green cell ratio (normalised) is on record?
The red/green cell ratio (normalised) was 0.77.

Which red/green cell ratio (normalised) does the source give for `C[C@@H]1O[C@@H](OC[C@H]2OC(Oc3c(-c4ccc(OCCO)c(OCCO)c4)oc4cc(OCCO)cc(O)c4c3=O)[C@H](O)[C@@H](O)[C@@H]2O)[C@H](O)[C@H](O)[C@H]1O` (some centres undefined) here?
Its red/green cell ratio (normalised) is 0.94.

For `CC1(C)C2CC[C@]3(C)C(C(=O)C=C4[C@H]5C[C@@](C)(C(=O)O)CC[C@]5(C)CC[C@]43C)[C@@]2(C)CC[C@@H]1O` (some centres undefined), which red/green cell ratio (normalised) is on record?
Its red/green cell ratio (normalised) is 1.07.

For `CC1(C)C2CC[C@]3(C)C(C(=O)C=C4[C@@H]5C[C@@](C)(C(=O)O)CC[C@]5(C)CC[C@]43C)[C@@]2(C)CC[C@@H]1O` (some centres undefined), which red/green cell ratio (normalised) is on record?
Its red/green cell ratio (normalised) is 0.98.
